# Measurements from PubChem BioAssay (NCATS).
# Inconclusive results are not listed. Unmarked numbers belong to inactive results. The source made the active and inactive calls. Calls follow the shape of the dose curve; as a rule, active = well fitted cell-killing curve with a large enough effect; inconclusive = small, poorly fitted or top-dose-only effect; inactive = flat fitted curve, though single readings scatter.
# Experiment: Cell Viability - LYMP2-026 (AID 989); also: nearly all actives have a fitted effect of over 50% in size
# Details: LYMP2-026 lymphoblastoid cell viability, qHTS; series mostly up to 92.2 µM; activity change, negative = cytotoxic: at the top concentration
# Excerpt: NIH Chemical Genomics Center [NCGC]
# NIH Molecular Libraries Screening Centers Network [MLSCN]
# National Institutes of Environmental Health Sciences [NIEHS]
# National Toxicology Program [NTP]
# We have developed a 1536-well cell-based assay for quantitative high throughput screening (qHTS) against a number of cell lines to determine in vitro cytotoxicity of small molecules. This particular assay uses a human lymphoblastoid cell line (LYMP2-026) purchased from Coriell Institute for Medical Research.
# NCGC Assay Protocol Summary:
# The CellTiter-Glo luminescent cell viability assay (Promega) is a homogeneous method to measure the number of viable cells in culture. The end point readout of this assay is based on quantitation of intracellular ATP, an indicator of metabolic activity, using the luciferase reaction. Luciferase catalyzes the oxidation of beetle Luciferin to oxyluciferin and light in the presence of ATP. The luminescent signal is proportional to amount of ATP present.
# Using the CellTiter-Glo luminescent cell viability assay, the amount of cellular ATP was measured in the lymphoblastoid cell line with complete culture medium following compound treatment for 24 hours. The assay was performed in opaque white Kalypsys 1536-well plates. In the screen, tetraoctylammonium bromide was used as positive control. Library compounds were measured for their ability to cause acute toxicity in the cell line, as reflected by a decrease in intracellular ATP levels, in a concentration-dependent manner. […] AC50 values were determined from concentration-response data modeled with the standard Hill equation.
# qHTS protocol for CellTiter Glo lymphoblastoid cellular assay
# [Step] [Parameter] [Value] [Description]
# 1. Reagent; 5 uL; 2500 lymphoblastoid cells/well
# 2. Time; 5 hr; 37 C incubation
# 4. Controls; 23 nL; Tetraoctylammonium bromide 6.4pM to 92 uM
# 5. Time; 24 hr; 37 C incubation
# 6. Reagent; 5 uL; CellTiter Glo reagent
# 7. Time; 30 min; Room Temperature
# 8. Detection; Luminescence; Viewlux plate reader
# Keywords: cell viability, cytotoxicity, lymphoblastoid cell line, luminescence, NTPHTS, NTPHTS_NCGC, NIEHS, DSSTox, MLSMR, MLSCN, NIH Roadmap, qHTS, NCGC
# % is scaled to controls: 0 for no effect and ±100 for the full control effect.
SMILES,"activity change, negative = cytotoxic",Potency
Cc1ccc([N+](=O)[O-])c(C)c1,-2.08%,–
O=C1c2ccccc2C(=O)C1c1ccc2ccccc2n1,-7.22%,–
Nc1ccc(S(=O)(=O)O)cc1,-13.3%,–
O[C@@H]([C@H](O)[C@@H](O)CBr)[C@@H](O)CBr,-2.19%,–
CCCCCCCCCCCCCCC1CO1 (stereo not given),3.19%,–
C=CCc1ccc(OC)c(OC)c1,2.91%,–
CCCCC(CC)CN (stereo not given),–,inactive
CC1(C)CC(N=C=O)CC(C)(CN=C=O)C1 (stereo not given),-0.487%,–
Cc1ccc([N+](=O)[O-])cc1N,-8.72%,–
O=C(O)c1ccccc1C(c1ccc(O)cc1)c1ccc(O)cc1,6.54%,–
Cc1cccc([N+](=O)[O-])c1C,1.23%,–
C=C(C)C1CC=C(C)C(O)C1 (stereo not given),-6.44%,–
C=CCOC(=O)c1ccccc1C(=O)OCC=C,7.29%,–
Cc1ccc(N)c([N+](=O)[O-])c1,-0.218%,–
C=Cc1ccccc1Cl,10.9%,–
CCC(C)c1ccccc1O (stereo not given),–,inactive
O=C(/C=C/c1ccc(O)c(O)c1)O[C@@H](C(=O)O)[C@@H](OC(=O)/C=C/c1ccc(O)c(O)c1)C(=O)O,-3.81%,–
CN(C)CCCCCCN(C)C,-1.81%,–
O=C(O)CC(C(=O)O)C(CC(=O)O)C(=O)O (stereo not given),4.19%,–
c1ccc2c(c1)c1cccc3ccc4cccc2c4c31,-4.96%,–

SMILES,"activity change, negative = cytotoxic",Potency
c1ccc2c(c1)[nH]c1ccccc12,2.17%,–
COc1ccc(/C=C/c2cc(OC)cc(=O)o2)cc1,-3.88%,–
c1ccc2scnc2c1,5.54%,–
C=CC(=C)CCC=C(C)C,2.55%,–
O=C(O)c1ccc(O)cc1O,–,inactive
Clc1cc(Cl)c(Cl)c(Cl)c1Cl,2.73%,–
C1OCOCO1,2.59%,–
CCC(O)OC(O)CC (stereo not given),–,inactive
CCO[Si](CCCN)(OCC)OCC,-6.05%,–
Clc1cc(Cl)c(Cl)cc1Cl,11.5%,–
CC12CCC(CC1=O)C2(C)C (stereo not given),5.79%,–
c1ccccc1,–,inactive
CCO,-1.16%,–
COCC(=O)O,-11.4%,–
C[C@H](CCC(=O)O)[C@H]1CC[C@H]2[C@@H]3CC[C@@H]4C[C@H](O)CC[C@]4(C)[C@H]3CC[C@]12C,-8.85%,–
C/C=C\c1ccc(OC)cc1,-7.02%,–
O=S(=O)(O)c1ccccc1,-1.14%,–
CC1=CC(C)(C)Nc2ccccc21,–,inactive
COC(=O)c1ccc(C=O)cc1,-6.71%,–
O=C(O)c1ccccc1,0.771%,–
